What is called AC50 is the concentration giving half of the maximal activity seen.

Experimental findings from PubChem BioAssay (EPA / NIEHS) are described below.

In experiment [1] the target is human Neurotensin Receptor (NTS), NTSR1 (gene 4923) (UniProt P30989). As to the kind of experiment: NVS_GPCR_hNTS: NovaScreen (NVS) G Protein-Coupled Receptor Assay for human Neurotensin Receptor (NTS) (AID 2283279). Summed up: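 Compounds competed with a radiolabelled ligand for binding to CHO-derived human neurotensin receptor; bound signal counted after filtration, 1 h. Screened first at a single concentration of 25 uM in duplicate, then concentration series to 50 uM maximum for actives.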
Sequence of human Neurotensin Receptor (NTS), NTSR1 (gene 4923) (P30989 whole entry, looked up): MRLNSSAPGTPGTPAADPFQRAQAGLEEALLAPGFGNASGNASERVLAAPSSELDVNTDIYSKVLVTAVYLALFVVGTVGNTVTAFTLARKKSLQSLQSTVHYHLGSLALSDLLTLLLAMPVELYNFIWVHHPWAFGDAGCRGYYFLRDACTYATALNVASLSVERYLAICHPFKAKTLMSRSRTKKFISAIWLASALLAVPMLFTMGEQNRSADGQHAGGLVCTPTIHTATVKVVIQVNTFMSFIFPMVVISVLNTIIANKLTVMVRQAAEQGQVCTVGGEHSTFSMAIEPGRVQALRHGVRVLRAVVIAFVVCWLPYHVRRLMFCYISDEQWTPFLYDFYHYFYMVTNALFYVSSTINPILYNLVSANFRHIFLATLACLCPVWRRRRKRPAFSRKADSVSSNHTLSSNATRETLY

The target of experiment [2] is guinea pig Serotonin, 5-Hydroxytryptamine Receptor 4 (5HT4), HTR4 (gene 100135548) (UniProt O70528). As to the kind of experiment: NVS_GPCR_g5HT4: NovaScreen (NVS) G Protein-Coupled Receptor Assay for guinea pig Serotonin, 5-Hydroxytryptamine Receptor 4 (5HT4) (AID 2283294). Summed up:
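Compounds first screened in duplicate at 25 uM, actives followed up in concentration series. Binding measured as displacement of specific radioligand from guinea pig striatal membranes, 1 h, filter-based scintillation read-out versus DMSO baseline.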

The target in experiment [3] is human Opioid Receptor Delta 1 (Opiate D1), OPRD1 (gene 4985) (UniProt P41143). As to the kind of experiment: NVS_GPCR_hOpiate_D1: NovaScreen (NVS) G Protein-Coupled Receptor Assay for human Opioid Receptor Delta 1 (Opiate D1) (AID 2283280). Summed up:
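Membrane preparations from CHO cells bearing the human receptor were incubated 1 h with test chemical, and bound radioligand was counted after filtration. Actives from 25 uM duplicate screening were retested in concentration-response.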

Experiment [4] addresses human Opioid Receptor Mu (Opiate Mu), OPRM1 (gene 4988) (UniProt P35372). As to the kind of experiment: NVS_GPCR_hOpiate_mu: NovaScreen (NVS) G Protein-Coupled Receptor Assay for human Opioid Receptor Mu (Opiate Mu) (AID 2283290).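 Note: hits lower bound tracer signal versus DMSO meaning displacement of the ligand.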 Summed up: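 Here, radioligand binding to CHO-extracted receptor was measured after 2.5 h using filter-based scintillation detection. Initial single-concentration screening used 25 uM in duplicate with plate controls; confirmed actives went to concentration-response testing.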

The subject of experiment [5] is rabbit Platelet Activating Factor Receptor (PAF), gene 100354046. As to the kind of experiment: NVS_GPCR_rabPAF: NovaScreen (NVS) G Protein-Coupled Receptor Assay for rabbit Platelet Activating Factor Receptor (PAF) (AID 2283287). An outline of the steps: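 Rabbit platelet membrane preparation; radioligand displacement read by filter-based scintillation counting 1 h after dosing, loss of signal versus DMSO. Primary screen in duplicate at 25 uM, actives followed up in concentration series.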

Experiment [6] deals with guinea pig Atrionatriuretic Peptide Receptor A (ANPA), gene 100135578. As to the kind of experiment: NVS_GPCR_gANPA: NovaScreen (NVS) G Protein-Coupled Receptor Assay for guinea pig Atrionatriuretic Peptide Receptor A (ANPA) (AID 2283291). Summed up:
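Displacement of specific radioligand from guinea pig cerebellum membranes was read by scintillation after 1 h. A duplicate single-point screen at 25 uM was followed by a concentration series up to 50 uM, analysed relative to DMSO.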

The target in experiment [7] is human Neurokinin, NK2 Receptor, TACR2 (gene 6865) (UniProt P21452). As to the kind of experiment: NVS_GPCR_hNK2: NovaScreen (NVS) G Protein-Coupled Receptor Assay for human Neurokinin, NK2 Receptor (AID 2283278).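 Note: actives reduce bound radioligand signal relative to DMSO baseline.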 Summed up:
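Test chemicals displace a radioligand from receptor prepared from CHO cells in a cell-free format, read after 4 hours by scintillation counting on filters. Screening starts at 25 uM in duplicate, and active chemicals then go to concentration series.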

Experiment [8] concerns the target mouse Cholecystokinin, CCK2 Receptor (CCKB), Cckbr (gene 12426) (UniProt P56481). As to the kind of experiment: NVS_GPCR_mCKKBCentral: NovaScreen (NVS) G Protein-Coupled Receptor Assay for mouse Cholecystokinin, CCK2 Receptor (CCKB) (AID 2283293). Summed up: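 Mouse forebrain membrane preparation incubated 2 h with chemical and radioligand; bound radioactivity counted after filtration. Single-concentration duplicate screen at 25 uM, then concentration series to 50 uM max for hits, DMSO as baseline.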

In experiment [9] the target is rat Adrenergic, Alpha 1, Non-selective Receptor (Adra1), Adra1a (gene 29412) (UniProt P43140). As to the kind of experiment: NVS_GPCR_rAdra1_NonSelective: NovaScreen (NVS) G Protein-Coupled Receptor Assay for rat Adrenergic, Alpha 1, Non-selective Receptor (Adra1) (AID 2283289). An outline of the steps: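 Chemicals first screened in duplicate at 25 uM, then actives tested in concentration series up to 50 uM. Binding measured as displacement of radioligand from rat forebrain membrane receptors, 1 h, filtration with scintillation readout; DMSO baseline.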
Sequence of rat Adrenergic, Alpha 1, Non-selective Receptor (Adra1), Adra1a (gene 29412) (P43140 whole entry, looked up): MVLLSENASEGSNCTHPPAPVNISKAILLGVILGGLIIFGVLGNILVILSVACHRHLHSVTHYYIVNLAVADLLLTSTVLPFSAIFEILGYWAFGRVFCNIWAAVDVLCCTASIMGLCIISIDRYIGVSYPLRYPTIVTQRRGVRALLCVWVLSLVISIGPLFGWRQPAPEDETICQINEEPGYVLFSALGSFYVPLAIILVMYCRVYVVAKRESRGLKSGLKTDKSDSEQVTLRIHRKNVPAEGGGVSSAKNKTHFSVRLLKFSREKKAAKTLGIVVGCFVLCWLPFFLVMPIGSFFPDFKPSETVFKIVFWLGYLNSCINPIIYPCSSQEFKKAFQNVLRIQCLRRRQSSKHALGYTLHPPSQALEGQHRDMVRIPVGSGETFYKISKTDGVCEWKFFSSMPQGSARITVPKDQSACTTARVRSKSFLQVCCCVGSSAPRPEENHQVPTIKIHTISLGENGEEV

Experiment [10] concerns the target human Muscarinic, M4 Receptor, CHRM4 (gene 1132) (UniProt P08173). As to the kind of experiment: NVS_GPCR_hM4: NovaScreen (NVS) G Protein-Coupled Receptor Assay for human Muscarinic, M4 Receptor (AID 2283274). An outline of the steps:
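Filter-based scintillation counting of radioligand bound to CHO-expressed human M4 preparations after 1 h; loss of signal fitted versus DMSO. Initial duplicate testing at 25 uM, concentration-response follow-up for actives.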

Experiment [11] has as its target guinea pig Bradykinin Receptor B2 (BK2), BDKRB2 (gene 100135486) (UniProt O70526). As to the kind of experiment: NVS_GPCR_gBK2: NovaScreen (NVS) G Protein-Coupled Receptor Assay for guinea pig Bradykinin Receptor B2 (BK2) (AID 2283292). Summed up:
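Guinea pig ileum membrane preparation incubated 1 h with radioligand and test chemical; bound counts measured after filtration. Primary duplicate screening at 25 uM, then singleton concentration series with a 50 uM top dose; DMSO as baseline.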

In experiment [12] the target is Muscarinic acetylcholine receptor M2 (Homo sapiens) (UniProt P08172). As to the kind of experiment: NVS_GPCR_hM2: NovaScreen (NVS) G Protein-Coupled Receptor Assay for human Muscarinic, M2 Receptor (AID 2283273). An outline of the steps: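 CHO-expressed human M2 receptor preparation, competitive displacement of a radioligand read by filter-based scintillation counting after 1 h. Single 25 uM duplicate screen, then concentration-response follow-up of actives; DMSO baseline.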
Sequence of Muscarinic acetylcholine receptor M2 (Homo sapiens) (P08172 whole entry, looked up): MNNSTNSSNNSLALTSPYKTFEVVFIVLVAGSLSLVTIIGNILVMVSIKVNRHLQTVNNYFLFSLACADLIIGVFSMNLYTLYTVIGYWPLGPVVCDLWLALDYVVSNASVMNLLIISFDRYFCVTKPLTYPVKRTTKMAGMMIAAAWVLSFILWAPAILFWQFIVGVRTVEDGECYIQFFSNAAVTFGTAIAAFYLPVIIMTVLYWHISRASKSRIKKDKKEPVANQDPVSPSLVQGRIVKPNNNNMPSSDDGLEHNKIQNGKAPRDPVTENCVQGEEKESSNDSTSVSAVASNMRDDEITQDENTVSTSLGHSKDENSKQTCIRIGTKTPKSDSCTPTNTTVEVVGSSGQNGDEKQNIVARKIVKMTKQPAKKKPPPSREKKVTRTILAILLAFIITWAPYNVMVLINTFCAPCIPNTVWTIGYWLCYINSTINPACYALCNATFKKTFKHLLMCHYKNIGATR

Experiment [13] deals with human Neuropeptide Receptor Y1 (NPY1), NPY1R (gene 4886) (UniProt P25929). As to the kind of experiment: NVS_GPCR_hNPY1: NovaScreen (NVS) G Protein-Coupled Receptor Assay for human Neuropeptide Receptor Y1 (NPY1) (AID 2283276). An outline of the steps: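 Displacement of specific radioligand from NPY1 receptor of SK-N-MC origin, read by filtration and scintillation after 1 h. Compounds first tested at 25 uM in duplicate, then actives in concentration series; signal loss relative to DMSO.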
Sequence of human Neuropeptide Receptor Y1 (NPY1), NPY1R (gene 4886) (P25929 whole entry, looked up): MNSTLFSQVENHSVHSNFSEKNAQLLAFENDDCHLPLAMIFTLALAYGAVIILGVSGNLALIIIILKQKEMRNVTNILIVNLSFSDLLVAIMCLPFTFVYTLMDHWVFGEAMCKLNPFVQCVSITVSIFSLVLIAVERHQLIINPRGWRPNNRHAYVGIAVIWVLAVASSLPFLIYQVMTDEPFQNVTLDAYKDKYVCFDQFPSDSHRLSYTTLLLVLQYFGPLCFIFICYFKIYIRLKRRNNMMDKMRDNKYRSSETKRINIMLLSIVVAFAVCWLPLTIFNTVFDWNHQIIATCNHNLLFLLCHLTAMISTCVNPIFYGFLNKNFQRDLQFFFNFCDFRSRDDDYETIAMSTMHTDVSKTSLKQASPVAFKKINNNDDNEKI

For experiment [14], the target named is human Purinergic Receptor P2Y, P2RY1 (gene 5028) (UniProt P47900). As to the kind of experiment: NVS_GPCR_hPY2: NovaScreen (NVS) G Protein-Coupled Receptor Assay for human Purinergic Receptor P2Y (AID 2283281). An outline of the steps:
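Filtration scintillation readout of radioligand displacement on U937 extract, measured 1 h post-dosing. Single 25 uM duplicate screen, then singleton concentration series to 50 uM for chemicals passing threshold; DMSO as baseline.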

The target of experiment [15] is human Orphanin, Opioid Related Nociceptin Receptor 1 (ORL1), OPRL1 (gene 4987) (UniProt P41146). As to the kind of experiment: NVS_GPCR_hORL1: NovaScreen (NVS) G Protein-Coupled Receptor Assay for human Orphanin, Opioid Related Nociceptin Receptor 1 (ORL1) (AID 2283283). An outline of the steps: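 Cell-free binding using HEK293-derived receptor protein: radioligand displacement measured by filter scintillation 1 hour after dosing. Primary testing at 25 uM in duplicate, followed by singleton concentration series up to 50 uM; DMSO served as negative control.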

Experiment [16] has as its target rat Serotonin, 5-Hydroxytryptamine Receptor 1 (5HT1), Non-Selective Binding, Htr1a (gene 24473) (UniProt P19327). As to the kind of experiment: NVS_GPCR_r5HT1_NonSelective: NovaScreen (NVS) G Protein-Coupled Receptor Assay for rat Serotonin, 5-Hydroxytryptamine Receptor 1 (5HT1), Non-Selective Binding (AID 2283286). An outline of the steps: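 Binding of a radioligand to rat cortex membranes is read by filtration and scintillation counting after 1 h. Compounds were screened at 25 uM in duplicate. Actives were then titrated to a top of 50 uM. DMSO is the baseline.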

Experiment [17] deals with 5-hydroxytryptamine receptor 2C (pig). As to the kind of experiment: NVS_GPCR_p5HT2C: NovaScreen (NVS) G Protein-Coupled Receptor Assay for pig Serotonin, 5-Hydroxytryptamine Receptor 2C (5HT2C) (AID 2283288). An outline of the steps:
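Radioligand displacement on membranes from pig choroid plexus, detected by filter scintillation counting after 1 h. Tested first at a single 25 uM in duplicate, then in concentration-response for actives; DMSO served as baseline.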

Results filed as inconclusive are left out. Activity calls are given as the source filed them. Rule for the calls: active = hit-call score of the fitted dose curve at least 0.9, where 1 is the maximum; inconclusive = response in the unintended direction; inactive = score below 0.9.

Sequence of human Opioid Receptor Mu (Opiate Mu), OPRM1 (gene 4988) (P35372 whole entry, looked up): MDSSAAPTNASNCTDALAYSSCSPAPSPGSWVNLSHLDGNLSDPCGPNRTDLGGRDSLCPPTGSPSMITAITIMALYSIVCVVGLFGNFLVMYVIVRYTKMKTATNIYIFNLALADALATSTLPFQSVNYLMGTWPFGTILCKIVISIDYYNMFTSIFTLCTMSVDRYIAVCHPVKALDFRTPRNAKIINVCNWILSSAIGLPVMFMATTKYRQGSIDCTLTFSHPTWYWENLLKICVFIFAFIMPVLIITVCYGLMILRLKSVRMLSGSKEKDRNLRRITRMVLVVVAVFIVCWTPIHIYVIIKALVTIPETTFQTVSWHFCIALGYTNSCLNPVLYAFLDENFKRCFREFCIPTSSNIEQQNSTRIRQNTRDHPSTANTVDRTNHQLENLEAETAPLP
Sequence of guinea pig Serotonin, 5-Hydroxytryptamine Receptor 4 (5HT4), HTR4 (gene 100135548) (O70528 whole entry, looked up): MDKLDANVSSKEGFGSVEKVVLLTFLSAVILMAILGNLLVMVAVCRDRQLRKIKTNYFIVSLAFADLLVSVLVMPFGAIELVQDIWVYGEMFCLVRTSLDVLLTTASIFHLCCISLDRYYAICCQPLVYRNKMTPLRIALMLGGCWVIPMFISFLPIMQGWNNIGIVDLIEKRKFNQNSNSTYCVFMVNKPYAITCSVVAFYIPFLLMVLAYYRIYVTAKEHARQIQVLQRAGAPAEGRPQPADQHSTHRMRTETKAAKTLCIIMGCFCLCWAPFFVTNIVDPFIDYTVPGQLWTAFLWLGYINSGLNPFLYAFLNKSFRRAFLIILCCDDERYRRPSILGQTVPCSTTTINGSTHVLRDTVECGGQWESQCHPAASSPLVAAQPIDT
Sequence of human Opioid Receptor Delta 1 (Opiate D1), OPRD1 (gene 4985) (P41143 whole entry, looked up): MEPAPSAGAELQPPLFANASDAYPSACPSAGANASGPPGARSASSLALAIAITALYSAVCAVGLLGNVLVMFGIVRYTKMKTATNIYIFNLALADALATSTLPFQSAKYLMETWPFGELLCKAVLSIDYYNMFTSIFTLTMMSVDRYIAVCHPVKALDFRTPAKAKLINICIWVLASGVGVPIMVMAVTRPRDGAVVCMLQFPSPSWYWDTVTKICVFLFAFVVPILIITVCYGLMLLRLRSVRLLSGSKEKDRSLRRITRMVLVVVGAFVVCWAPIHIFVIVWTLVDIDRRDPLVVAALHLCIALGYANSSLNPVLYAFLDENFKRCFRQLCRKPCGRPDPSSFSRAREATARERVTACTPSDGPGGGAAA
Sequence of human Muscarinic, M4 Receptor, CHRM4 (gene 1132) (P08173 whole entry, looked up): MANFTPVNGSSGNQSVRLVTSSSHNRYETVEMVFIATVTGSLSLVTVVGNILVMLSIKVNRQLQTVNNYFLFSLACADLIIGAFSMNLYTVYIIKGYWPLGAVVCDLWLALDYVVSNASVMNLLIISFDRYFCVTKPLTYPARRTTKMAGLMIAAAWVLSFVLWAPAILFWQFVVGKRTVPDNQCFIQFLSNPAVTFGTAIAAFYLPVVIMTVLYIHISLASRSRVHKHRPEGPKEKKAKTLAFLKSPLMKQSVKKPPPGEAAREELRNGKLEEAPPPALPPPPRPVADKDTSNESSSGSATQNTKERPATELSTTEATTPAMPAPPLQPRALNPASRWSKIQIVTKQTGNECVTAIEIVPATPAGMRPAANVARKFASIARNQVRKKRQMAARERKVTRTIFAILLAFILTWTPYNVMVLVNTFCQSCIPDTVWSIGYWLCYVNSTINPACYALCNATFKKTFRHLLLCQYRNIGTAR
Sequence of human Neurokinin, NK2 Receptor, TACR2 (gene 6865) (P21452 whole entry, looked up): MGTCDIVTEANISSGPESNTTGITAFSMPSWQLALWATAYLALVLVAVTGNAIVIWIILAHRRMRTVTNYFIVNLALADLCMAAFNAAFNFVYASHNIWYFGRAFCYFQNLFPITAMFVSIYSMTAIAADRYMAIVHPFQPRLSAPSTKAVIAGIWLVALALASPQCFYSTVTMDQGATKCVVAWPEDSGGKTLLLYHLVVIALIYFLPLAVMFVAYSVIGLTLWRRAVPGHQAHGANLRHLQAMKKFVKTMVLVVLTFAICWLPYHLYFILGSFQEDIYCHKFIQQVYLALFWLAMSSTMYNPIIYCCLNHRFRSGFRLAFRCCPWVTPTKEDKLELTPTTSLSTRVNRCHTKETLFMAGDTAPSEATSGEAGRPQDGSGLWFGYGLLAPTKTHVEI
Sequence of mouse Cholecystokinin, CCK2 Receptor (CCKB), Cckbr (gene 12426) (P56481 whole entry, looked up): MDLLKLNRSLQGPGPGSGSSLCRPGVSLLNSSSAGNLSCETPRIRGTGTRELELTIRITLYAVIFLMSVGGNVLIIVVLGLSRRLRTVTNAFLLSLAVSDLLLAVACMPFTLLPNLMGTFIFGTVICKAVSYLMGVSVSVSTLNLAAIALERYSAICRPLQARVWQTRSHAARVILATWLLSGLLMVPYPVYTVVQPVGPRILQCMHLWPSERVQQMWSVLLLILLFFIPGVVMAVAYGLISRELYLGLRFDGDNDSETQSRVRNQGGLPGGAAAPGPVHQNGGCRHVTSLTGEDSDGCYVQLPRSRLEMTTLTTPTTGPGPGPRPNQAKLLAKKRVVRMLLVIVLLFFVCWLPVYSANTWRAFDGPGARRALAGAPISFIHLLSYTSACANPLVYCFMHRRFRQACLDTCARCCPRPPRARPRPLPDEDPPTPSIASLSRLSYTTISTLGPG
Sequence of rat Serotonin, 5-Hydroxytryptamine Receptor 1 (5HT1), Non-Selective Binding, Htr1a (gene 24473) (P19327 whole entry, looked up): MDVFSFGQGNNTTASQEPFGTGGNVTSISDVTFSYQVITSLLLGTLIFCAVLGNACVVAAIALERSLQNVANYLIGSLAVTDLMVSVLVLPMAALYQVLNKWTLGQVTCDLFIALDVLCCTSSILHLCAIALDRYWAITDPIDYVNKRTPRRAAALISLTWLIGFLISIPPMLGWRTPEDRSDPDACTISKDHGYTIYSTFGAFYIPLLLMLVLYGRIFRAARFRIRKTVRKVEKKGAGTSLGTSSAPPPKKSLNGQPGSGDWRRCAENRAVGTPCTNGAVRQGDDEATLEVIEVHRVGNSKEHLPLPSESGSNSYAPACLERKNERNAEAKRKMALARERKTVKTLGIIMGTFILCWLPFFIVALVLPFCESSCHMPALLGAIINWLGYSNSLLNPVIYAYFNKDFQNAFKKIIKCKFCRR

With `COc1nc(C)nc(NC(=O)NS(=O)(=O)c2ccccc2Cl)n1`, the outcome in experiment [1] was inactive.

For the compound `Oc1ccccc1-c1ccccc1`, the call in experiment [2] was inactive.

For the compound `CCOP(=S)(OCC)SCn1c(=O)oc2cc(Cl)ccc21`, in experiment [3], the compound was classed as inactive. In [4], the half-maximal activity concentration (AC50) is 19.2 µM (active).

For `Fc1ccc(Oc2ccnc3cc(Cl)cc(Cl)c23)cc1`, the compound was called inactive in experiment [5] and in experiment [6].

For `CCOC(=O)C(Cl)Cc1cc(-n2nc(C)n(C(F)F)c2=O)c(F)cc1Cl` (configuration not stated), the compound was classed as inactive in [7].

For `C#CCOS(=O)OC1CCCCC1Oc1ccc(C(C)(C)C)cc1` (configuration not stated), the result in [1] and in experiment [8] was inactive.

In the case of `Cc1c(F)c(F)c(COC(=O)C2C(/C=C(\Cl)C(F)(F)F)C2(C)C)c(F)c1F` (configuration not stated), in experiment [9], the call was inactive.

For the compound `COC(=O)N(OC)c1ccccc1COc1ccn(-c2ccc(Cl)cc2)n1`, the AC50 in experiment [4] is 0.879 µM (active).

In the case of `CCCC1COC(Cn2cncn2)(c2ccc(Cl)cc2Cl)O1` (configuration not stated), in [10], the compound was classed as inactive. The figures for the AC50 in experiment [3], in [5] and in [4] were 2.09 µM (active), 14.4 µM (active) and 8.68 µM (active), respectively.

As to `CCc1nn(C)c(C(=O)NCc2ccc(C(C)(C)C)cc2)c1Cl`, the call in experiment [5] was inactive.

For `CCCN(CCC)c1c([N+](=O)[O-])cc(S(N)(=O)=O)cc1[N+](=O)[O-]`, the outcome in experiment [11] was inactive.

For `CNC(=S)S`, the compound was classed as inactive in [12], in experiment [13], in [1], in experiment [14], in [5] and in [4]. Besides, in experiment [15], the AC50 was 40.3 µM (active).

Take `O=C(Nc1ccccc1)Nc1ccnc(Cl)c1`: the AC50 was 6.97 µM (active) in experiment [4] and 9.9 µM (active) in experiment [2].

Turning to `CC1COC(Cn2cncn2)(c2ccc(Oc3ccc(Cl)cc3)cc2Cl)O1` (configuration not stated), in [4], the AC50 was 1.88 µM (active). For the same compound, the call in [2] was inactive.

For the compound `CC(C)Oc1cc(-n2nc(C(C)(C)C)oc2=O)c(Cl)cc1Cl`, the AC50 in experiment [5] was 9.82 µM (active).

Regarding `CS/C(C)=N/OC(=O)N(C)SN(C)C(=O)O/N=C(\C)SC`, the AC50 in [13] is 25 µM (active). Also, the call in experiment [4] was inactive.

With `CN(C)C(=S)SSC(=S)N(C)C`, the call in experiment [10] and in experiment [16] was inactive. The results for the AC50 in experiment [13] and in [4] were 14.7 µM (active) and 5.29 µM (active), respectively.

Turning to `CON(C)C(=O)Nc1ccc(Cl)c(Cl)c1`, the AC50 in experiment [17] was 25 µM (active); in experiment [2], 12.4 µM (active).
